Records with an inconclusive call do not appear. Where a call stands in place of a potency, no number is given. Unmarked numbers belong to inactive results. Activity calls are given as the source filed them. Calls follow the shape of the full dose curve.
Potency is read from the fitted curve at half-maximal effect.

A short description of this assay: p53 small molecule agonists, cell-based qHTS assay: qHTS cell viability counter screen (AID 1963581). Also: nearly all actives have a fitted effect of over 45% in size. The note with it: p53RE-bla HCT-116 viability, ATP luminescence, 16 h; series mostly up to 66 µM. The source says: National Center for Advancing Translational Sciences [NCATS]
Division of Preclinical Innovation [DPI]
U.S. Environmental Protection Agency [EPA]
National Institutes of Environmental Health Sciences [NIEHS]
National Toxicology Program [NTP]
U.S. Food and Drug Administration [FDA]
p53, a tumor suppressor protein, is activated following cellular insult, including DNA damage and other cellular stresses. The activation of p53 regulates cell fate by inducing DNA repair, cell cycle arrest, apoptosis, or cellular senescence. The activation of p53, therefore, is a good indicator of DNA damage and other cellular stresses. The CellSensor p53RE-bla HCT-116 cell line (Invitrogen) contains a stably integrated beta-lactamase reporter gene under control of the p53 response elements. The activation of the reporter gene under culture conditions can be detected by fluorescence intensity. This cell line was used to screen the Tox21 compound library in a 1536-well plate format and to identify agonists that activate the p53 signaling pathway. The cytotoxicity of the Tox21 compound library against the p53 RE-bla HCT-116 cell line was tested in parallel by measuring the intra cellular ATP content in the same wells.
Tox21 Assay Protocol Summary:
The p53RE-bla cells were dispensed at 4,000 cells/5 ul/well in 1536-well black wall/clear bottom plates using a Multidrop dispenser. After the assay plates were incubated at a 37 C/5% CO2 incubator for 5 hours, 23 nL of compounds dissolved in DMSO, positive controls or DMSO only was transferred to the assay plate by a pin tool. The plates were incubated at 37 C for 16 hours. After 1 uL of LiveBLAzerTM B/G FRET substrate was added using a Flying Reagent Dispenser, the plates were incubated at room temperature for 2 hours, and fluorescence intensity was measured by an Envision plate reader. For cell viability readout that measures cytotoxicity, 4 ul/well of CellTiter-Glo reagent was added into the assay plates using a Flying Reagent Dispenser. After 30 min incubation at room temperature, the luminescence intensity in the plates was measured using a ViewLux plate reader.
In general terms: In qHTS, concentration-response curves come from the screen itself.
In the case of `Cc1c(I)c(=O)n(-c2ccccc2)n1C`, the Potency result is “inactive”. Same read-out and setting: as for `Cc1c(N)cccc1C(F)(F)F`, the entry is “inactive”. On the same count and under the same terms, the value for `O=C1c2ccccc2C(=O)C1c1ccc2cc(S(=O)(=O)O)cc(S(=O)(=O)O)c2n1` was “inactive”; that for `CC(C)(C)c1n[nH]c(=O)n(N)c1=O` was “inactive”; that for `SCCSCCS` was “inactive”.

As for `CCCCCCCCCCCC(=O)OC[C@@H](O)[C@H]1OC[C@H](OCCO)[C@H]1OCCO`, the Potency entry was “inactive”. As to `c1coc(CNc2ncnc3nc[nH]c23)c1`, the Potency entry is “inactive”. For the molecule `Nc1ccc2c(S(=O)(=O)O)cccc2c1S(=O)(=O)O`, the Potency entry was “inactive”. Regarding `Cn1ccnc1`, the Potency result is “inactive”. On to `Oc1ccc2c(c1)OC[C@@H](N1CCC(O)(c3ccc(F)cc3)CC1)[C@H]2O`, for which the Potency result was “inactive”. On the same count and under the same terms, the value for `CCCCCCCCS(=O)(=O)Cl` was “inactive”. The same measure, in the same setting: as for `O=C(O)c1cc(C(=O)O)cc([N+](=O)[O-])c1`, the entry is “inactive”. Regarding `COc1ccc2cc3[n+](cc2c1OC)CCc1cc2c(cc1-3)OCO2`, the Potency result was “inactive”. The same measure, in the same setting: as for `CCOC(=O)[C@H](CCc1ccccc1)N[C@@H](C)C(=O)N1C(=O)N(C)C[C@H]1C(=O)O`, the entry is “inactive”. For the molecule `OCc1ccccc1`, the Potency entry was “inactive”. Regarding `CCCC(C)C(O)CC` (stereo not given), the Potency result was “inactive”. Same read-out and setting: as for `O=C(O)/C=C/c1ccc(Cn2ccnc2)cc1`, the entry is “inactive”. The same measure, in the same setting: as for `CCO[Si](C)(C)OCC`, the entry is “inactive”; as for `CSCCC=O`, “inactive”. On the same count and under the same terms, the value for `c1ccc2cc3c4ccccc4c4ccccc4c3cc2c1` was “inactive”; that for `CCO/C([O-])=N/c1c[n+](N2CCOCC2)no1` was “inactive”; that for `CCCC(=O)C(C)=O` was “inactive”. Turning to `N[C@H](C(=O)O)c1ccc(O)cc1`, the activity change, negative = cytotoxicity was -1.01% [at 13.5 µM]. As for `NCCNCCNCCNCCN`, the Potency entry is “inactive”.

With `O=C(O)c1ccccc1OP(=O)(O)O`, the Potency result is “inactive”.

As for `N=c1nc(N2CCCCC2)cc(N)n1O`, the Potency entry was “inactive”. For the molecule `COC(=O)Cc1cccc2ccccc12`, the Potency entry is “inactive”.

On to `C[C@H]1C[C@H](O)c2ccsc2S1(=O)=O`, for which the Potency result was “inactive”.

In the case of `C=CC(=O)OCCCCCC`, the Potency was 0.363 µM (active). For the molecule `O=C(O)CCCCCC(=O)O`, the Potency result was “inactive”. The same measure, in the same setting: as for `CC/C=C\C#N`, the entry is “inactive”; as for `OCCc1ccccn1`, “inactive”.

Consider `CC(O)C(CO)C(C)O` (stereo not given), for which the Potency entry was “inactive”.

On to `O=c1n(CCCN2CCN(c3cccc(Cl)c3)CC2)nc2ccccn12`, for which the Potency entry was “inactive”. Consider `CC(=O)c1ccc(O)c(C(N)=O)c1`, for which the Potency entry was “inactive”. On the same count and under the same terms, the value for `COc1cc(C)c(Cc2cnc(N)nc2N)cc1OC` was “inactive”; that for `COc1cccc(OC)c1C(=O)O` was “inactive”; that for `CCCCOCCCC` was “inactive”.

Turning to `Cc1ccc(Nc2ccc(O)c3c2C(=O)c2ccccc2C3=O)cc1`, the Potency entry was “inactive”. Consider `Cc1cc(N)no1`, for which the Potency result was “inactive”.

These data come from PubChem BioAssay (Tox21).
